# In paper PMC7862700, “An all-to-all approach to the identification of sequence-specific readers for epigenetic DNA modifications on cytosine”:
# Legend:
# Test in all cases: DAPPL (digital affinity profiling via proximity ligation, sequencing); 10 mM Tris-HCl pH 7.5, 50 mM NaCl, 1 mM DTT, 4% glycerol, room temperature, 30 min; GST-TFs on glutathione beads, 16-mer random dsDNA library, 0.1% formaldehyde crosslink after washing; high values mean tight binding
# FEV = target: T1, FEV (Homo sapiens, UniProt Q99581 1-238); settings: protein: recombinant; tags: N-terminal GST; dsDNA, one strand shown
# T1 sequence: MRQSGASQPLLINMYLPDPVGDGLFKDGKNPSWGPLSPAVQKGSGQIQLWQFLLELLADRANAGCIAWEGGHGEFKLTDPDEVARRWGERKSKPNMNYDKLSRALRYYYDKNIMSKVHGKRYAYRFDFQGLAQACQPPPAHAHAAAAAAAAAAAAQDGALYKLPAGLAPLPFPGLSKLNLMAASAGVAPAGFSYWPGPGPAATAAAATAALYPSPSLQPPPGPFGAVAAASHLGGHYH
# Procedure, shortened: (§1)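 Pools of DNA-barcoded human transcription factors, expressed in yeast as GST fusions on glutathione beads and combined with a tag-only sample, were incubated with 200 nmole of a 16-mer random double-stranded DNA library. Incubation took 30 min at room temperature in Tris/NaCl/DTT/glycerol buffer and was followed by washing, 0.1% formaldehyde crosslinking, proximity ligation (BsaI/T4 ligase, 1 h, 37 °C), PCR amplification and sequencing on an Illumina NextSeq500. Binding signal is the ratio of a hexamer's read frequency for a factor to its frequency for the tag-only sample.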
# ETV5 = ETV5 (Homo sapiens, UniProt P41161 1-510); settings: protein: recombinant; tags: N-terminal GST; dsDNA, one strand shown
# Sequence of ETV5 (P41161 whole entry): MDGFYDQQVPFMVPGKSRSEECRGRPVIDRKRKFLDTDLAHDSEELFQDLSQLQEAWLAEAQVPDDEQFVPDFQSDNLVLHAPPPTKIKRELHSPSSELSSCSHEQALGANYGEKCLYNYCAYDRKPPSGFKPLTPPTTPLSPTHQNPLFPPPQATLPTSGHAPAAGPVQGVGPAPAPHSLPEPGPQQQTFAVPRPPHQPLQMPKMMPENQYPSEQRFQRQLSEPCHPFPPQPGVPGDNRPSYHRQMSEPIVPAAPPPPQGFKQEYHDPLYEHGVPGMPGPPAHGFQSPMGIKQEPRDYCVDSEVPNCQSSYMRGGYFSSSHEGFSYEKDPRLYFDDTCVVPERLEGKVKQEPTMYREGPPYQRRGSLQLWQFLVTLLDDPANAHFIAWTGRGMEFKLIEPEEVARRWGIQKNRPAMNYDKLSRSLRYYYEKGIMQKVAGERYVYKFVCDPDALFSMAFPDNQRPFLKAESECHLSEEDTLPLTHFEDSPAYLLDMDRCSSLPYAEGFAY
# Procedure, shortened: as §1
# HSF1 = HSF1 (Homo sapiens, UniProt Q00613 1-529); settings: protein: recombinant; tags: N-terminal GST; chain copies: 3; dsDNA, one strand shown
# Sequence of HSF1 (Q00613 whole entry): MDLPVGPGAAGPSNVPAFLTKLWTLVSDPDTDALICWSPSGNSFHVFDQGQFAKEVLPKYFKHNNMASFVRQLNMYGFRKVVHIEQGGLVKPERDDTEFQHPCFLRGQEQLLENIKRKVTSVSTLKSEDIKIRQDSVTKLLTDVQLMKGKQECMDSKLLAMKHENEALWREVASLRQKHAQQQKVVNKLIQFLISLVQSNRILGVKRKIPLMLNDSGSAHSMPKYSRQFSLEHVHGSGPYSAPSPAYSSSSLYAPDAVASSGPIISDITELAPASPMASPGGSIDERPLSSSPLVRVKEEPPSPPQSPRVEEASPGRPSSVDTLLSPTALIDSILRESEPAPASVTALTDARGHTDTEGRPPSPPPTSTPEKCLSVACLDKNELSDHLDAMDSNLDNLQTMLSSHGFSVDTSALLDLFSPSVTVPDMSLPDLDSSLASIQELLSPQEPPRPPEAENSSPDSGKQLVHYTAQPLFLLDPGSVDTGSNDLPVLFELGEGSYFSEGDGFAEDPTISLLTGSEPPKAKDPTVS
# Procedure, shortened: as §1
# SPIC = target: T2, SPIC (Homo sapiens, UniProt Q8N5J4 1-248); settings: protein: recombinant; tags: N-terminal GST; dsDNA, one strand shown
# T2 sequence: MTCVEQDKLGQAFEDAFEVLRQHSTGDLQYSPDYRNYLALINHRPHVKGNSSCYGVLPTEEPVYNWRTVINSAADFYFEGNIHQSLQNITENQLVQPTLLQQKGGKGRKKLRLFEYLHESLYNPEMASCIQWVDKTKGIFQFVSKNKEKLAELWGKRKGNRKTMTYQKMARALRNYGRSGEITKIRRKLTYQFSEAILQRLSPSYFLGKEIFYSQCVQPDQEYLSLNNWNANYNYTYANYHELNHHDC
# Procedure, shortened: as §1
# ELF4 = ELF4 (Homo sapiens, UniProt Q99607 1-663); settings: protein: recombinant; tags: N-terminal GST; dsDNA, one strand shown
# Sequence of ELF4 (Q99607 whole entry): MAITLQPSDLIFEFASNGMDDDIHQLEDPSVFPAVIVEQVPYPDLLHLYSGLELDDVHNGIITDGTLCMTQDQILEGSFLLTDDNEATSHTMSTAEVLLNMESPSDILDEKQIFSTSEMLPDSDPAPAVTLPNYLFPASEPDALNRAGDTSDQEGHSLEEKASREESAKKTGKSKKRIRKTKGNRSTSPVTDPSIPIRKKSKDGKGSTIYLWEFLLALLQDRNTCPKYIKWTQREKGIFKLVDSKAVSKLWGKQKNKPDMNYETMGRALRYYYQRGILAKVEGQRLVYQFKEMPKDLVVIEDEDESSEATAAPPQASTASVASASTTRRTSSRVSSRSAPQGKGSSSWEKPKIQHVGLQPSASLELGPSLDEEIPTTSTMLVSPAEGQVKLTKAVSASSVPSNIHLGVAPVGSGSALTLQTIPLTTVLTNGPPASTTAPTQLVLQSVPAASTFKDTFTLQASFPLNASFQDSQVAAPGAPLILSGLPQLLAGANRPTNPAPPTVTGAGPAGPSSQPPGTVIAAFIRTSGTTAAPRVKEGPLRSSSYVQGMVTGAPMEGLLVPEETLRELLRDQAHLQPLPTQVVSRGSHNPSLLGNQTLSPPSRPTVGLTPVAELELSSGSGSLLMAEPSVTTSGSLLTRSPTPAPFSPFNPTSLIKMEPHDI
# Procedure, shortened: as §1
# ELK4 = target: T3, ELK4 (Homo sapiens, UniProt P28324-2 1-405); settings: protein: recombinant; tags: N-terminal GST; dsDNA, one strand shown
# T3 sequence: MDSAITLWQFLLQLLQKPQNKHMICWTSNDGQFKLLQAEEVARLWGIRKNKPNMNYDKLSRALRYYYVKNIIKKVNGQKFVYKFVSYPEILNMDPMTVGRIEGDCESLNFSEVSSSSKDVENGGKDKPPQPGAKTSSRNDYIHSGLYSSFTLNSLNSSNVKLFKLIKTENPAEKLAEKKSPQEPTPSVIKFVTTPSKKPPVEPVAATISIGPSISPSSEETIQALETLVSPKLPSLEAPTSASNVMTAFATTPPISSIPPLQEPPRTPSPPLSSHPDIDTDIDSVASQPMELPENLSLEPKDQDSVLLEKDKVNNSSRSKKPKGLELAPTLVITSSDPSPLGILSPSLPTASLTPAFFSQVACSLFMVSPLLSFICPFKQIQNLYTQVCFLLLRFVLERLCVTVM
# Procedure, shortened: as §1
# ETV2 = target: T4, ETV2 (Homo sapiens, UniProt O00321 1-342); settings: protein: recombinant; tags: N-terminal GST; dsDNA, one strand shown
# T4 sequence: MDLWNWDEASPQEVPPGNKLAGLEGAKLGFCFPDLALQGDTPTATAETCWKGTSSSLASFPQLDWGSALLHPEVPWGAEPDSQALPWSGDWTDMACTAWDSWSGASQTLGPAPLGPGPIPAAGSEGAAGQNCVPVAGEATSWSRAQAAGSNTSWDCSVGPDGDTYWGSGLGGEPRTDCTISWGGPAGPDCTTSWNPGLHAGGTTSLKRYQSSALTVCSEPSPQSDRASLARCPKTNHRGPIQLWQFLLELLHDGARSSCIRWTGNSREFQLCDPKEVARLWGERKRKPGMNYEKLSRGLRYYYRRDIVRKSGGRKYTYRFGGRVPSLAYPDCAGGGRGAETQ
# Procedure, shortened: as §1
# ELF3 = target: T5, ELF3 (Homo sapiens, UniProt P78545 1-371); settings: protein: recombinant; tags: N-terminal GST; dsDNA, one strand shown
# T5 sequence: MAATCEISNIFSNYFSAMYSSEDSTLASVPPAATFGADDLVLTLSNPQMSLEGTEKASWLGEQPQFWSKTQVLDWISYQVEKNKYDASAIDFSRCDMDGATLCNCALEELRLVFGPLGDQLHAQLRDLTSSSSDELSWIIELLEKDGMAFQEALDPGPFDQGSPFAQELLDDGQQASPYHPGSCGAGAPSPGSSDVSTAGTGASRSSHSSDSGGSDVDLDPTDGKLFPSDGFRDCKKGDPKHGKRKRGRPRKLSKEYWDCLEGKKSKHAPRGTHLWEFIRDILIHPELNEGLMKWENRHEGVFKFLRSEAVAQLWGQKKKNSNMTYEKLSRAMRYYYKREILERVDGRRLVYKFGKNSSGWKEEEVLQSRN
# Procedure, shortened: as §1
# CRX = CRX (Homo sapiens, UniProt O43186 1-299); settings: protein: recombinant; tags: N-terminal GST; dsDNA, one strand shown
# Sequence of CRX (O43186 whole entry): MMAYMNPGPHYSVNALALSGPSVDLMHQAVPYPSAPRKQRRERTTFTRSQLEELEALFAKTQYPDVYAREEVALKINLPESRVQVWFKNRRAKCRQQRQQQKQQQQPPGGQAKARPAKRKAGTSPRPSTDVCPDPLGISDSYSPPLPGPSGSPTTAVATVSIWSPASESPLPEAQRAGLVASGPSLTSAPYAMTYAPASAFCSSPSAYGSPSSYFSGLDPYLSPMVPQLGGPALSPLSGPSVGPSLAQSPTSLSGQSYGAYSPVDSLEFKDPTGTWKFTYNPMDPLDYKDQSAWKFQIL
# Procedure, shortened: as §1
# ETV1 = ETV1 (Homo sapiens, UniProt P50549 1-477); settings: protein: recombinant; tags: N-terminal GST; dsDNA, one strand shown
# Sequence of ETV1 (P50549 whole entry): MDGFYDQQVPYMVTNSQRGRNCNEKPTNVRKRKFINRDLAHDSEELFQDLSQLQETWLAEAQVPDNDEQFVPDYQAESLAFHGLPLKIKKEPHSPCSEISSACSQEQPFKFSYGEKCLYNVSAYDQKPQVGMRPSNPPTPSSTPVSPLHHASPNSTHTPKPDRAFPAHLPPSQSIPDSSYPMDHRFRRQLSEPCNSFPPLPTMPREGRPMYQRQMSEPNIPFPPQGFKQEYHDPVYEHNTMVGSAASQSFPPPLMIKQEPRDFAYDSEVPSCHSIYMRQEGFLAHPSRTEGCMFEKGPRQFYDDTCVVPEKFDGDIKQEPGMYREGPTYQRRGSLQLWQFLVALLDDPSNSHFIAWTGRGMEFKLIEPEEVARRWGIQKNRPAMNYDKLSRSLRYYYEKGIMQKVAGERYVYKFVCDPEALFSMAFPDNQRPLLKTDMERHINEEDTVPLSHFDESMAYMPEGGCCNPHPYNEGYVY
# Procedure, shortened: as §1
Sequence,binding signal (FEV),binding signal (ETV5),binding signal (HSF1),binding signal (SPIC),binding signal (ELF4),binding signal (ELK4),binding signal (ETV2),binding signal (ELF3),binding signal (CRX),binding signal (ETV1)
TATGGA,"1.05 fold enrichment (6-mer frequency, TF over GST control)","1.12 fold enrichment (6-mer frequency, TF over GST control)","1.33 fold enrichment (6-mer frequency, TF over GST control)","1.14 fold enrichment (6-mer frequency, TF over GST control)","1.07 fold enrichment (6-mer frequency, TF over GST control)","1 fold enrichment (6-mer frequency, TF over GST control)","1.25 fold enrichment (6-mer frequency, TF over GST control)","1.15 fold enrichment (6-mer frequency, TF over GST control)","1.4 fold enrichment (6-mer frequency, TF over GST control)","1.12 fold enrichment (6-mer frequency, TF over GST control)"
ACTTTG,"1.13 fold enrichment (6-mer frequency, TF over GST control)","1.3 fold enrichment (6-mer frequency, TF over GST control)","1.14 fold enrichment (6-mer frequency, TF over GST control)","1.33 fold enrichment (6-mer frequency, TF over GST control)","1.29 fold enrichment (6-mer frequency, TF over GST control)","1.22 fold enrichment (6-mer frequency, TF over GST control)","1.39 fold enrichment (6-mer frequency, TF over GST control)","1.28 fold enrichment (6-mer frequency, TF over GST control)","1.18 fold enrichment (6-mer frequency, TF over GST control)","1.21 fold enrichment (6-mer frequency, TF over GST control)"
AACCCG,"1.44 fold enrichment (6-mer frequency, TF over GST control)","1.51 fold enrichment (6-mer frequency, TF over GST control)","1.07 fold enrichment (6-mer frequency, TF over GST control)","1.47 fold enrichment (6-mer frequency, TF over GST control)","1.51 fold enrichment (6-mer frequency, TF over GST control)","1.26 fold enrichment (6-mer frequency, TF over GST control)","1.47 fold enrichment (6-mer frequency, TF over GST control)","1.6 fold enrichment (6-mer frequency, TF over GST control)","1.2 fold enrichment (6-mer frequency, TF over GST control)","1.58 fold enrichment (6-mer frequency, TF over GST control)"
GCTCGC,"1.42 fold enrichment (6-mer frequency, TF over GST control)","1.32 fold enrichment (6-mer frequency, TF over GST control)","1.25 fold enrichment (6-mer frequency, TF over GST control)","1.44 fold enrichment (6-mer frequency, TF over GST control)","1.28 fold enrichment (6-mer frequency, TF over GST control)","1.52 fold enrichment (6-mer frequency, TF over GST control)","1.17 fold enrichment (6-mer frequency, TF over GST control)","1.51 fold enrichment (6-mer frequency, TF over GST control)","1.12 fold enrichment (6-mer frequency, TF over GST control)","1.37 fold enrichment (6-mer frequency, TF over GST control)"
CTGCGA,"1.29 fold enrichment (6-mer frequency, TF over GST control)","1.24 fold enrichment (6-mer frequency, TF over GST control)","1.3 fold enrichment (6-mer frequency, TF over GST control)","1.1 fold enrichment (6-mer frequency, TF over GST control)","1.28 fold enrichment (6-mer frequency, TF over GST control)","1.08 fold enrichment (6-mer frequency, TF over GST control)","1.24 fold enrichment (6-mer frequency, TF over GST control)","1.2 fold enrichment (6-mer frequency, TF over GST control)","1.18 fold enrichment (6-mer frequency, TF over GST control)","1.32 fold enrichment (6-mer frequency, TF over GST control)"
ACTTCG,"1.42 fold enrichment (6-mer frequency, TF over GST control)","1.39 fold enrichment (6-mer frequency, TF over GST control)","1.65 fold enrichment (6-mer frequency, TF over GST control)","1.55 fold enrichment (6-mer frequency, TF over GST control)","1.47 fold enrichment (6-mer frequency, TF over GST control)","1.25 fold enrichment (6-mer frequency, TF over GST control)","1.45 fold enrichment (6-mer frequency, TF over GST control)","1.23 fold enrichment (6-mer frequency, TF over GST control)","1.3 fold enrichment (6-mer frequency, TF over GST control)","1.46 fold enrichment (6-mer frequency, TF over GST control)"
GCCTAA,"1.21 fold enrichment (6-mer frequency, TF over GST control)","1.19 fold enrichment (6-mer frequency, TF over GST control)","1.38 fold enrichment (6-mer frequency, TF over GST control)","1.35 fold enrichment (6-mer frequency, TF over GST control)","1.25 fold enrichment (6-mer frequency, TF over GST control)","1.25 fold enrichment (6-mer frequency, TF over GST control)","1.19 fold enrichment (6-mer frequency, TF over GST control)","1.35 fold enrichment (6-mer frequency, TF over GST control)","1.84 fold enrichment (6-mer frequency, TF over GST control)","1.22 fold enrichment (6-mer frequency, TF over GST control)"
TAACAT,"1.32 fold enrichment (6-mer frequency, TF over GST control)","1.36 fold enrichment (6-mer frequency, TF over GST control)","1.29 fold enrichment (6-mer frequency, TF over GST control)","1.46 fold enrichment (6-mer frequency, TF over GST control)","1.37 fold enrichment (6-mer frequency, TF over GST control)","1.29 fold enrichment (6-mer frequency, TF over GST control)","1.39 fold enrichment (6-mer frequency, TF over GST control)","1.5 fold enrichment (6-mer frequency, TF over GST control)","1.57 fold enrichment (6-mer frequency, TF over GST control)","1.37 fold enrichment (6-mer frequency, TF over GST control)"
